The results in this text go back to PubChem BioAssay AID602410 (Johns Hopkins Ion Channel Center, 2012).

The whole screen tested about 340,000 compounds, of which about 2,800 (0.82%) were called active.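 The calls were made as follows: active = B-score under library mean minus 4 SD, starting fluorescence ratio at most library mean plus 5 SD; inactive = the rest.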 What follows is part of a selection rich in actives, with near analogues and random picks from the rest.

The target of this assay is Potassium channel subfamily K member 3 (Homo sapiens) (UniProt O14649). In words: blockers of TASK1 two-pore potassium channel – CHO cells, FluxOR thallium flux, B-score, primary screen (AID 602410).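 As to B-score: more negative B-score means stronger inhibition of thallium flux through KCNK3.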 The conditions noted are these: CHO-KCNK3 thallium flux, FluxOR fluorescence, at 10 µM; stronger effect = lower value.
Chain of Potassium channel subfamily K member 3 (Homo sapiens) (O14649 whole entry, looked up): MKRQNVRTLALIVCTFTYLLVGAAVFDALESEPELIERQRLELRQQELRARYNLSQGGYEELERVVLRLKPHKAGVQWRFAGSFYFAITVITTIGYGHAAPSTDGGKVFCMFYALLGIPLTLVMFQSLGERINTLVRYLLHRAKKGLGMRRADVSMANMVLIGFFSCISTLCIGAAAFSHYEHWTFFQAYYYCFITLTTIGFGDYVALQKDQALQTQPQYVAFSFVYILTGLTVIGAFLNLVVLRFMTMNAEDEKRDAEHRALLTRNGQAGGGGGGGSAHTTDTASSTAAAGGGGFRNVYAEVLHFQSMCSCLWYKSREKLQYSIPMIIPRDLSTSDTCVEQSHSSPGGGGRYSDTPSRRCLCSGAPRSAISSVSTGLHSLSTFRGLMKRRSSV
In the case of `CCOc1ccc(NS(=O)(=O)c2cc(C)c(C)cc2C)cc1`, the B-score entry is “inactive”.

As for `Cc1ccc(F)c(NC(=O)CCOc2ccccc2C)c1`, the B-score result was “inactive”.

As for `Cc1ccc(C(=O)OCC(=O)NC(=O)Cc2ccccc2)c(O)c1`, the B-score entry is “inactive”.

In the case of `O=C(O)c1ccc(NN=CC2=C(N3CCOCC3)/C(=C/c3ccccc3)CC2)cc1`, the B-score is -9.13 (active).

As for `COC(=O)c1ccc(-n2cnc3ccccc32)nc1`, the B-score entry was “inactive”.

With `COc1ccccc1C(=O)Nc1ccccc1C(=O)Nc1ccccc1`, the B-score entry was “inactive”.

On to `COCc1cc(C(C)=O)ccc1OC`, for which the B-score entry is “inactive”.

Take `N/C(=N\OC(=O)CCn1cccc(C(F)(F)F)c1=O)c1ccc(OC(F)(F)F)cc1`: the B-score result is “inactive”.

For the compound `CCCCCCCC(=O)NC(Nc1ccccc1OC)C(Cl)(Cl)Cl` (stereo not drawn), the B-score entry was “inactive”.

For the compound `COC(=O)c1ccc(C)c(NC(=O)C2CC(=O)N(C3CCCC(C)C3C)C2)c1` (stereo not drawn), the B-score entry is “inactive”.

As to `CCC1CCCCN1C(=O)Nc1cccc(NC(=O)N2CCCCC2CC)c1` (stereo not drawn), the B-score is -10.6 (active).

Consider `C=CCSc1nsc(NC(=O)Nc2cccc(C(C)=O)c2)n1`, for which the B-score is -9.78 (active).

For `COc1ccc(CC(NC(C)=O)C(=O)N2CCN(C(=O)Nc3cccc(Cl)c3)CC2)cc1OC` (stereo not drawn), the B-score result is “inactive”.

For the compound `O=C(NCC(=O)N1CCCCCCC1)c1ccccc1Cl`, the B-score result is “inactive”.

Turning to `[O-][n+]1ccc(OCc2ccccc2)cc1`, the B-score was -9.05 (active).

On to `CCN(CC(=O)Nc1cc(Cl)ccc1C)C(=O)Cn1c(=O)cnc2ccccc21`, for which the B-score result is “inactive”.

Turning to `COc1ccc(-c2cc(C(=O)N(C)CC(=O)Nc3ccccc3Cl)c3ccccc3n2)cc1OC`, the B-score entry is “inactive”.

`CC1CCN(C(=O)/C(=C\c2ccccc2F)NC(=O)c2ccccc2)CC1`: the B-score result is “inactive”.

As for `N#Cc1nc(Cc2cccc3ccccc23)oc1NCc1ccc2c(c1)OCO2`, the B-score is -13.5 (active).

As to `C=CCNC(=O)C1CC2c3ccccc3C1c1ccccc12` (stereo not drawn), the B-score result was “inactive”.

`CCOc1ccc(N(C)Cc2cc(=O)oc3ccc(OC)cc23)cc1`: the B-score result is “inactive”.

As for `COc1ccc(CN2CCN(C(=O)c3cc(C4CC4)nn3-c3ccccc3)CC2)cc1F`, the B-score result is “inactive”.

On to `c1ccc(CCn2nnnc2CN2CCN(C3CCCC3)CC2)cc1`, for which the B-score result was “inactive”.

As to `C=CCN(N=Nc1cccc([N+](=O)[O-])c1)c1cccc([N+](=O)[O-])c1`, the B-score was -9.23 (active).

On to `CCCN=C1NC(=O)C(CC(=O)NCCc2ccc(OC)c(OC)c2)S1` (stereo not drawn), for which the B-score entry is “inactive”.

Regarding `CC(O)c1nc2ccccc2n1Cc1ccc([N+](=O)[O-])cc1` (stereo not drawn), the B-score entry was “inactive”.

For `CCCOc1ccc2c3c(c(=O)oc2c1OCCC)CCC3`, the B-score was -11.4 (active).

On to `O=C(Nc1ccncc1)Nc1ccc(F)cc1`, for which the B-score entry was “inactive”.

As to `O=C(CNS(=O)(=O)c1ccccc1)NCC(=O)OCc1ccccc1F`, the B-score entry was “inactive”.

Regarding `O=C(Nc1cccc(S(=O)(=O)Nc2ccc(Cl)cc2)c1)c1ccc2c(c1)OCCO2`, the B-score was -9.14 (active).

As for `Cc1ccc(S(=O)(=O)NNC(=S)NC(C)(C)C)cc1`, the B-score result is “inactive”.

As for `CC(=O)NCCC(=O)Nc1cc(S(=O)(=O)N2CCCCC2)ccc1Oc1cccc(C)c1`, the B-score entry is “inactive”.

Take `COC(=O)C1=C(C)N(C(C)c2ccccc2)C(=O)/C1=C\c1ccco1` (stereo not drawn): the B-score is -9.57 (active).

Regarding `O=C(Nc1ccccc1-c1ccccc1)c1cccs1`, the B-score result was “inactive”.

Turning to `CC(=O)OCC(=O)C1(O)CCC2C3CC(C)C4=CC(=O)CCC4(C)C3C(O)CC21C` (stereo not drawn), the B-score entry is “inactive”.

As to `COc1cc(C)c(Cl)cc1S(=O)(=O)n1ccnc1`, the B-score entry was “inactive”.

Take `COc1cccc(CN(C)CC(=O)Nc2ccccc2C(=O)Nc2ccccc2)c1`: the B-score entry was “inactive”.

As to `Cc1c(C(=O)N2CCCc3ccccc32)sc2nc(-c3ccccc3)cn12`, the B-score is -9.27 (active).

Turning to `O=C(NNC1=C(C(=O)C(F)(F)F)CCC1)c1ccncc1`, the B-score result is “inactive”.

Regarding `Cc1ccc(NC(=O)CCCNC(=O)c2ccc(Cl)cc2)cc1S(=O)(=O)N1CCOCC1`, the B-score entry was “inactive”.

Regarding `Cc1ccc(Cl)cc1NC(=O)CN1CCN(S(=O)(=O)N2CCOCC2)CC1`, the B-score result is “inactive”.

On to `Cc1cc(C)c(C#N)c(SCc2ccccc2C(=O)O)n1`, for which the B-score entry was “inactive”.

Regarding `Cc1cc(C)cc(OCC(=O)O/N=C(\N)Cc2ccc([N+](=O)[O-])cc2)c1`, the B-score result was “inactive”.

Take `O=c1oc2c(CN3CCCCC3)c(O)ccc2c2c1CCCCC2`: the B-score entry is “inactive”.

For `CCc1ccc(OC(C)C(=O)Nc2ccc(S(=O)(=O)Nc3cc(C)on3)cc2)cc1` (stereo not drawn), the B-score result was “inactive”.

Consider `COc1ccc(-c2nn(C)c(=O)c3ccccc23)cc1CNC(=O)C1CCCCC1`, for which the B-score entry is “inactive”.

Regarding `COc1ccc(N(CC(=O)Nc2cc(OC)ccc2OC)S(=O)(=O)c2c(C)noc2C)cc1`, the B-score entry was “inactive”.

With `COc1ccc(C(F)(F)F)cc1N/C=C\c1nnnn1-c1ccc(C)cc1`, the B-score result was “inactive”.

For `O=C(Nc1ccccc1N1CCCC1)c1ccc(F)c(S(=O)(=O)N2CCOCC2)c1`, the B-score result is “inactive”.

`CC(Nc1nc(N2CCOCC2)nc2ccccc12)c1ccccc1` (stereo not drawn): the B-score entry was “inactive”.

For the compound `CC1(C)CC(=O)C/C(=N\NC(=O)c2cccs2)C1`, the B-score result was “inactive”.

For the compound `CCN(C[C@H]1N[C@@](CC)(C(=O)OC)[C@H]2C(=O)N(Cc3ccccc3)C(=O)[C@@H]12)S(=O)(=O)c1ccccc1`, the B-score result was “inactive”.

With `O=P(c1cccs1)(c1cccs1)c1cccs1`, the B-score result is “inactive”.

Take `CS/C(=C\C(=O)c1ccco1)Nc1ccccc1Cl`: the B-score is -11.4 (active).

`Cc1ccccc1C(OCC(O)CN1CCCCC1CCO)c1ccccc1` (stereo not drawn): the B-score entry was “inactive”.

With `Cc1ccc(C(=O)N2CCCC(c3ccccc3)=N2)cc1`, the B-score entry was “inactive”.

For `O=C(NCCc1c[nH]c2ccccc12)c1cc2ccccc2oc1=O`, the B-score result was “inactive”.

For `Cc1cc(C)nc(-n2nc(C)cc2NC(=O)c2ccc(F)cc2F)n1`, the B-score entry is “inactive”.

With `NNC(=O)c1cccc(COCC(F)(F)C(F)F)c1`, the B-score entry was “inactive”.

In the case of `CC1CC(C)CN(C(=O)CSc2ccsc2[N+](=O)[O-])C1` (stereo not drawn), the B-score entry was “inactive”.

Turning to `COc1ccc2c(c1)c(=O)c(C(=O)c1ccc(Cl)cc1)cn2CC(=O)Nc1ccc(F)cc1`, the B-score entry was “inactive”.

On to `CC(=O)Nc1ccccc1OC(C)C(=O)N1CCC(C)CC1` (stereo not drawn), for which the B-score entry is “inactive”.

Turning to `CCOc1ccc(OCC)c(NC(=O)C2CCN(S(=O)(=O)c3c(C)noc3C)CC2)c1`, the B-score result is “inactive”.

For `CCN(c1ccccc1)S(=O)(=O)c1ccc(OCC(=O)N2CCCC2)cc1`, the B-score result was “inactive”.

With `O=S(=O)(O)CCN1CCOCC1`, the B-score entry is “inactive”.

As for `CN1c2ccc(C=O)c3c(C=O)ccc(c23)N(C)C1(C)C`, the B-score is -11.3 (active).

Turning to `CC(NC(=O)Cn1cc(C(F)(F)F)cc(Cl)c1=O)c1ccccc1` (stereo not drawn), the B-score result was “inactive”.

As for `CCn1cc(C(=O)N2CCN(Cc3ccc4c(c3)OCO4)CC2)c2cc(OC)c(OC)cc2c1=O`, the B-score result was “inactive”.

Regarding `Cc1ccc(C(=O)NNC(=O)CSc2nnc3ccccn23)cc1`, the B-score entry was “inactive”.

`COc1ccc(N(Cc2ccccc2)S(=O)(=O)c2cccc(C(=O)O)c2)cc1`: the B-score result is “inactive”.

`CC(=O)c1cccc(NC(=O)CN2C(=O)c3cccnc3Oc3ccc(Cl)cc32)c1`: the B-score entry was “inactive”.

For `CS(=O)(=O)Nc1ccccc1N=C(c1ccccc1)c1ccccc1`, the B-score entry is “inactive”.

As for `CC(=O)c1ccc(NC(=O)C(C)NCc2ccc(Cl)cc2)cc1` (stereo not drawn), the B-score result is “inactive”.

With `O=C(Oc1ccc(Br)cc1C(=S)N1CCOCC1)c1cccc([N+](=O)[O-])c1`, the B-score was -11.4 (active).

For the compound `COc1ccccc1N(CC(=O)N1CCCCC1)S(=O)(=O)c1ccccc1`, the B-score entry was “inactive”.

As to `COc1ccc(Nc2ncnc3ccc(Br)cc23)c(OC)c1`, the B-score entry was “inactive”.

`CCOc1ccc(CN(Cc2ccco2)S(=O)(=O)c2ccc(-n3cnnn3)c(OC)c2)cc1`: the B-score result was “inactive”.

For `Cc1occc(=O)c1OCc1ccc(F)cc1`, the B-score result is “inactive”.

On to `CC[n+]1cc(C)ccc1/C=C/c1ccc(N(C)C)cc1`, for which the B-score is -8.95 (active).

Take `Cc1ccc(OCCOc2cccc(/C=N/NC(N)=O)c2)cc1`: the B-score result was “inactive”.

Turning to `CCOC(=O)C1CCCN(C(=O)C2CCN(S(=O)(=O)c3ccc(Cl)c(C(F)(F)F)c3)CC2)C1` (stereo not drawn), the B-score result was “inactive”.

Regarding `CSCc1cc(N(C)C)nc(SCc2ccc(Cl)cc2Cl)n1`, the B-score is -9.62 (active).

Take `C=CCn1cc(Cl)cc(C(=O)Nc2ccccc2)c1=O`: the B-score result is “inactive”.

With `CCc1cc(C(c2ccccc2OC)N2CCOCC2)c(NC(=O)c2ccccc2)s1` (stereo not drawn), the B-score was -8.97 (active).

Take `O=S(=O)(Cc1noc(-c2ccc(OC(F)(F)F)cc2)n1)c1ccc(F)cc1`: the B-score result is “inactive”.

As for `Cc1ccc(CS(=O)(=O)CCC(=O)NC2CC2)cc1`, the B-score result is “inactive”.

In the case of `CC1CC(C)CN(c2ccc(S(=O)(=O)N3CCOCC3)cc2)C1` (stereo not drawn), the B-score entry is “inactive”.

On to `O=C(CC(c1ccccc1)c1cc(Cl)ccc1O)NCCN1CCOCC1` (stereo not drawn), for which the B-score result was “inactive”.

Turning to `CC(=O)N1CCCc2cc(S(=O)(=O)N3CCCC(C(=O)N4CCN(c5cccc(Cl)c5)CC4)C3)ccc21` (stereo not drawn), the B-score is -9.62 (active).

`COc1ccc(C(C(=O)NC(C)(C)C)N(C(=O)Cn2nnc3ccccc32)c2ccc(C(C)=O)cc2)cc1O` (stereo not drawn): the B-score entry was “inactive”.

As for `C=CCNC(=O)c1ccccc1NC(=O)c1ccc(Cl)c(S(=O)(=O)Nc2cccc(C)c2C)c1`, the B-score entry was “inactive”.

Consider `O=[N+]([O-])c1cccc(C=NN=Cc2ccccc2O)c1`, for which the B-score result was “inactive”.

`O=C(NC1Cc2ccccc2C1)c1cc(COc2cccc(C(F)(F)F)c2)on1`: the B-score entry is “inactive”.

Turning to `Cc1cccc(NC(=O)c2sc3nc4c(c(-c5ccco5)c3c2N)CCC4)c1`, the B-score was -11.4 (active).

Take `O=C(NCCN1CCOCC1)Nc1cccc(Cl)c1`: the B-score result is “inactive”.

Take `CCOc1ccc(NC(=O)c2ccccc2NS(C)(=O)=O)cc1`: the B-score result was “inactive”.

Regarding `Cc1nc2ccccc2c(=O)n1NC(=O)c1ccc(Cl)c([N+](=O)[O-])c1`, the B-score entry was “inactive”.

For the compound `Cc1c(NS(=O)(=O)c2ccc(NC3CCCC3)c([N+](=O)[O-])c2)c(=O)n(-c2ccccc2)n1C`, the B-score entry is “inactive”.

Take `COc1ccc(OCCNS(=O)(=O)Cc2ccccc2)cc1`: the B-score entry is “inactive”.

For `CCCCCCCCn1c2c(c(=N)c3c1CCC3)CCCC2`, the B-score was -9.82 (active).

For the compound `O=C(OCCOCn1cc(Br)c(=O)[nH]c1=O)c1ccccc1`, the B-score result was “inactive”.

Turning to `COc1ccccc1CN1CCN(C(c2ccccc2)c2ccccc2)CC1`, the B-score entry is “inactive”.

Consider `CS(=O)(=O)N1CCCC(C(=O)N2CCOCC2)C1` (stereo not drawn), for which the B-score result was “inactive”.
